Assay results from PubChem BioAssay (NCI).
Compounds without any hit were thinned out: in the full panel of roughly 83,000, 20% have a hit.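 Cell lines were cultured in 96-well plates, exposed to a single compound concentration, and assessed for percent growth 48 hours later.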 Unmarked numbers belong to inactive results. The source made the active and inactive calls. How the source made its calls: active means growth percent below 10; inactive means the rest.

Experiments:
Experiment in all cases: NCI-60 one-dose screen, 48 h (100 = growth as untreated, 0 = no growth, -100 = all killed)
Details in all cases: 10 µM unless noted
NCI-H23 lung = test system: NCI-H23 lung
NCI-H322M lung = test system: NCI-H322M lung
HOP-62 NSCLC = test system: HOP-62 NSCLC
NCI-H460 lung = test system: NCI-H460 lung
HOP-92 NSCLC = test system: HOP-92 NSCLC
NCI-H522 lung = test system: NCI-H522 lung
A549/ATCC NSCLC = test system: A549/ATCC NSCLC
786-0 renal = test system: 786-0 renal
COLO 205 colon = test system: COLO 205 colon
DU-145 prostate = test system: DU-145 prostate
K-562 leukemia = test system: K-562 leukemia
MALME-3M melanoma = test system: MALME-3M melanoma
MDA-MB-231 breast = test system: MDA-MB-231 breast
RXF 393 renal = test system: RXF 393 renal
SF-268 CNS = test system: SF-268 CNS
SF-295 CNS = test system: SF-295 CNS
SF-539 CNS = test system: SF-539 CNS
UACC-257 melanoma = test system: UACC-257 melanoma
M14 melanoma = test system: M14 melanoma
HCT-15 colon = test system: HCT-15 colon

Compound	growth (NCI-H23 lung)	growth (NCI-H322M lung)	growth (HOP-62 NSCLC)	growth (NCI-H460 lung)	growth (HOP-92 NSCLC)	growth (NCI-H522 lung)	growth (A549/ATCC NSCLC)	growth (786-0 renal)	growth (COLO 205 colon)	growth (DU-145 prostate)	growth (K-562 leukemia)	growth (MALME-3M melanoma)	growth (MDA-MB-231 breast)	growth (RXF 393 renal)	growth (SF-268 CNS)	growth (SF-295 CNS)	growth (SF-539 CNS)	growth (UACC-257 melanoma)	growth (M14 melanoma)	growth (HCT-15 colon)
COC(=O)/C(CCC=C(C)C)=C1\[C@@H](OC(C)=O)C[C@@]2(C)[C@H]1C[C@@H](O)[C@H]1[C@@]3(C)CC[C@H](NCCCNCCCCNCCCN)[C@@H](C)[C@@H]3CC[C@@]12C	61.4%	67.9%	52.1%	19.4%	52.6%	93.7%	62.1%	44.8%	21.6%	70.5%	33.4%	47.2%	56%	75.8%	81.3%	41.9%	66%	91.9%	40%	–
NCCOc1ncccc1/C=C1\c2ccccc2-c2ccc([N+](=O)[O-])cc21	-68.1% (active)	-23.4% (active)	-60.1% (active)	-46.1% (active)	-39.5% (active)	-20% (active)	-58.6% (active)	-85.8% (active)	-50.5% (active)	-34.4% (active)	2.88% (active)	-80.4% (active)	-42.3% (active)	-88.6% (active)	-12.9% (active)	-36.6% (active)	-83% (active)	5.4% (active)	-63.3% (active)	-26.4% (active)
O=c1oc2ccc(I)cc2c(=O)n1-c1ccc(I)cc1F	4.94% (active)	7.17% (active)	-8.24% (active)	0.977% (active)	-10.4% (active)	-16.1% (active)	6.24% (active)	2.44% (active)	44.5%	15.8%	5.58% (active)	-27.7% (active)	-9.68% (active)	-3.51% (active)	8.4% (active)	-56.6% (active)	2.15% (active)	-20.3% (active)	-2.96% (active)	2% (active)
O=C(Nc1ccccc1O)c1ccc(Oc2cccc(C(=O)Nc3ccccc3O)c2)cc1	25.5%	25.9%	6.43% (active)	1.59% (active)	31.4%	-16% (active)	7.58% (active)	3.76% (active)	93.4%	12.1%	-29.1% (active)	13.6%	32%	26.6%	0.105% (active)	-28.5% (active)	7.4% (active)	10.4%	-44.5% (active)	32.2%
COc1ccc(C2=Nn3c(NN)nnc3SC2)cc1	95.9%	95.2%	104%	112%	105%	75.5%	87.2%	104%	108%	103%	83.3%	109%	103%	95.8%	100%	106%	95.6%	84.3%	113%	114%
O=c1c(-c2nc3ccccc3[nH]2)cc2ccccc2n1Cc1cn(Cc2ccccc2Cl)nn1	56.9%	52.3%	35.1%	6.86% (active)	11.3%	45.1%	15.4%	-20.2% (active)	54%	18.1%	30.7%	5.45% (active)	-21% (active)	13.1%	45.2%	32.9%	4.13% (active)	56.8%	38.4%	19.7%
NCCOc1ncccc1/C=C1\c2ccccc2-c2ccc(F)cc21	-6.99% (active)	48.4%	11.1%	-33.3% (active)	29.8%	37.7%	-51.9% (active)	6.26% (active)	-30.1% (active)	7.83% (active)	3.28% (active)	32.3%	34.7%	25.2%	23.2%	2.01% (active)	11.5%	67.6%	25.2%	3.22% (active)
O=C1/C(=C\c2ccc[nH]2)c2ccccc2N1c1ccccc1	87.9%	91.7%	106%	95.8%	96%	75.5%	96%	98.1%	108%	112%	90.9%	103%	84.4%	105%	101%	104%	94%	110%	109%	82.7%
CN(C)c1ccc(N=Cc2ccc(N3CCOCC3)cc2)cc1	68.5%	106%	87.3%	92.3%	100%	42.4%	73.7%	101%	3.73% (active)	99.6%	56.6%	81.8%	48.2%	130%	84.7%	83.3%	31.6%	84.8%	71.2%	77.3%
CN1CCN(Cc2ccc(C(=O)Nc3cncc(C#Cc4cnc(N)c5ccccc45)c3)cc2C(F)(F)F)CC1	-41.8% (active)	-31.5% (active)	-48.4% (active)	-80.8% (active)	45.2%	-54.3% (active)	-67.8% (active)	-82.1% (active)	-50.9% (active)	-87.2% (active)	-46% (active)	-86.9% (active)	-82.2% (active)	-81.5% (active)	-69.5% (active)	-82.7% (active)	-95.9% (active)	-75% (active)	-85.2% (active)	-37.6% (active)
CCOC(=O)c1sc(-c2ccc(OS(=O)(=O)c3ccc(Br)s3)c(C=O)c2)nc1C	11.9%	83.8%	19.6%	77.6%	26.5%	-5.7% (active)	76.1%	9.63% (active)	84.8%	21.2%	9.45% (active)	13.2%	4.99% (active)	51.7%	16.4%	32.8%	-5.53% (active)	28.8%	1.87% (active)	1.83% (active)
C[n+]1c2ccccc2nc2ccc(NCCO)cc21	90.6%	88.8%	98.1%	86.8%	30.9%	92.2%	86.2%	80.8%	68.8%	97.2%	68.2%	101%	77.2%	83.2%	63.7%	98.5%	90.8%	99.2%	92.8%	93.8%
Cc1nc2ccccc2c(/C=C/c2ccc(F)cc2)c1C(N)=O	101%	110%	95.2%	108%	105%	94.3%	97.7%	99.8%	114%	105%	95.8%	105%	92%	106%	96.4%	102%	102%	99.9%	103%	108%
COC(=O)/C(CCC=C(C)C)=C1\[C@@H](OC(C)=O)C[C@@]2(C)[C@H]1C[C@@H](O)[C@H]1[C@@]3(C)CC[C@H](NC(=O)c4cnccn4)[C@@H](C)[C@@H]3CC[C@@]12C	103%	108%	102%	109%	100%	89.6%	97.9%	92.2%	110%	93.7%	85.5%	100%	96.5%	107%	94.8%	103%	105%	110%	99.8%	96.3%
O=C(CCc1nnc2sc(Cc3ccccc3Cl)nn12)c1nc2ncccc2[nH]1	89.9%	93.5%	92.3%	97.8%	78.4%	81.5%	104%	105%	109%	101%	102%	94.4%	73%	104%	85.5%	99.6%	94.2%	107%	96.5%	98.9%
CC(=Nc1ccccc1)C1=C(O)C(Cc2ccc(F)cc2)NC1=O (centres undefined)	30.7%	37.5%	42.7%	13.4%	72.4%	-9.06% (active)	35.9%	48.2%	-52.1% (active)	8.32% (active)	12.3%	24.2%	69.7%	15.2%	54.9%	8.24% (active)	18.7%	38.8%	12.8%	23.3%
